Test results: PubChem BioAssay AID925 (National Center for Advancing Translational Sciences (NCATS), 2007)
Where “and” joins values, the source holds several entries; their conditions need not be identical. Equal values may be shown once. In all, about 65,000 compounds went through this assay and about 40 (0.06%) were called active. The sample holds actives, similar compounds and a random draw of the others, so the mix is not that of the screen. A number with no mark means an inactive call. Calls follow the shape of the dose curve; as a rule, active = well fitted activation curve with a large enough effect; inconclusive = small, poorly fitted or top-dose-only effect; inactive = flat fitted curve, though single readings scatter.

test: qHTS Assay for Modulators of Hemoglobin Beta Chain Splicing; details: HBB splicing reporter cell assay, EGFP reporter with mutant IVS2-654 intron; Potency: activation; series mostly up to 46.1 µM; activation: at the top concentration; as to activation: 0% is about no effect
From the text: NIH Chemical Genomics Center [NCGC]
NIH Molecular Libraries Screening Centers Network [MLSCN]
PI Name: Dr. Ryszard Kole
Modulation of Alternative Splicing as Therapy
Abnormal splicing is associated with a number of diseases, including cancer and genetic diseases such as cystic fibrosis, muscular dystrophy and beta-thalassemia. Alteration of disease associated splicing patterns provides a promising target for treatment. […] Mutations in the second intron of the beta-globin gene at positions are clinically relevant and cause mis-splicing which results in an out of frame gene product.
EGFP-654 and 705 HeLa Cells as screen system.
HeLa cell lines were stably transfected with a construct in which the EGFP (enhanced green fluorescent protein) cDNA was interrupted by the second intron of the beta-globin gene (IVS2-654). The ISV2 intron contains mutations which cause mis-splicing of EGFP and premature termination of EGFP which results in a nonfluorescent protein product. […] Expression of the transgene was driven by the CMV promoter. We concluded that a low molecular weight compound, which restored correct splicing of intron 2 would also generate functional EGFP protein, resulting in a fluorescent signal. Thus, the HeLa cells that express the EGFP-654 construct can be used for high throughput screening of a chemical library.
NCGC Assay Protocol Summary:
High Throughput Screening. Freshly thawed HeLa EGFP-654 cells were seeded in 5 ul of optimem media (Invitrogen) containing 2 % fetal calf serum (Hyclone) and 1x penicillin/streptomycin (Invitrogen) at a concentration of 500 cells per well in 1536-well plates. Cells were incubated overnight at 37C in 5% CO2. The next day, cells were treated with DMSO, 500 nM antisense ISV2 654 PNA control oligo, or library compound and allowed to grow at 37C in 5% CO2 for 2 days. The PNA oligo blocked the mutation site in the intron and allowed proper (wild type) splicing to occur, resulting in full length EGFP expression and also allowed for optimization of the assay parameters. Plates were read in the Acumen Explorer (TTP Labtech) using 488 nm laser excitation and 500-520 nm emission PMT filter in a 1 x […] capture mode. Fluorescnet Fluorescent objects ranging in size from […] were measured and the total peak GFP intensity for each well was used for data analysis.
Keywords: Thalassemia, beta-thalassemia, beta-globin, EGFP, ISV2 654, ISV2 705, SSO, PNA, antisense, splicing, MLSMR, MLSCN, NIH Roadmap, qHTS, NCGC
Potency is read from the fitted curve at half-maximal effect.

| Compound | activation | Potency |
| --- | --- | --- |
| C=CCOC(=O)c1ccccc1C(=O)OCC=C | 2.26% |  |
| N#Cc1cccc(-c2nc3cnc(N4CCNCC4)nc3n(C3CC3)c2=O)c1 | -0.0364% |  |
| CCCn1c(-c2ccc(F)cc2)nc2c(NC3CCN(Cc4ccccc4)C3)nc(C)nc21 (centres undefined) | -0.408% |  |
| O=C1C(c2[nH]c3ccccc3c2O)=Nc2ccccc21 | 0.742% |  |
| Cn1c(=O)n2n(c1=O)[C@H]1[C@H](O)[C@H]3O[C@H]3C(=O)[C@H]1CC2 | 0.301% [at 9.22 µM, normalised to 500 nM splice-correcting PNA] |  |
| Cc1cc2nc3c(=O)[nH]c(=O)nc-3n(C[C@H](O)[C@H](O)[C@H](O)CO)c2cc1C | -0.785% |  |
| CCNc1ncc2nc(CCc3ccccc3)c(=O)n(-c3ccc(OC)cc3)c2n1 | 9.49% |  |
| COCCn1c(=O)c(-c2cc(F)cc(F)c2)nc2cnc(N3CCNCC3)nc21 | -0.701% |  |
| COc1ccc2[nH]cc(CCNc3ncnc4ccc(-c5ccc(C(=O)N(C)C)cc5)cc34)c2c1 | -3.75% |  |
| C/C=C1\C(=O)C[C@@H]2[C@@H]3CCC4=CC(=O)CC[C@@]4(C)[C@H]3CC[C@@]12C | 0.755% |  |
| COCCn1c(=O)c(-c2cccs2)nc2cnc(N3CCN(C)CC3)nc21 | 0.122% |  |
| Nc1ccc2c3c(cccc13)C(=O)NC2=O |  | 31.6 µM (active) |
| CCCCCCc1ccc(O)cc1O | -0.018% |  |
| CCCCCCN(C(=O)CCCCCN1C(=O)NC(c2ccc(C(F)(F)F)cc2)C(C(=O)OCc2ccccc2)=C1C)C(C(=O)NCCCC)c1ccc(OCC(=O)OC)c(C(=O)OC)c1 (centres undefined) | -0.619% |  |
| COC(=O)[C@H](C)[C@H]1C[C@]1(C)[C@H](NC(=O)OCc1ccccc1)c1ccccc1 | 0.936% |  |
| COCCNc1ccnc(-c2cccc(NS(C)(=O)=O)c2)n1 | -0.582% |  |
| CC(=O)OCC1OC(C#CCCCc2ccccc2)C=CC1OC(C)=O (centres undefined) | -0.748% [at 9.22 µM, normalised to 500 nM splice-correcting PNA] and 1.62% [at 9.22 µM, normalised to 500 nM splice-correcting PNA] |  |
| COC(=O)[C@@]1(Cc2ccc(F)cc2)[C@H]2c3cc(C(=O)N4CCCC4)n(Cc4ccc(OC(F)(F)F)cc4)c3C[C@H]2CN1C(=O)c1ccccc1 | 0.537% |  |
| O=C1[C@H]2[C@H]3[C@H](O)[C@H](O)C/C(=N/OCc4ccccc4)[C@H]3CC[C@@H]2C(=O)N1Cc1ccccc1 | 0.171% [at 9.22 µM, normalised to 500 nM splice-correcting PNA] |  |
| O=C(c1csnn1)N1CCC2(CC1)CN(c1ncccn1)C2 | 2.6% |  |
| COc1ccccc1-c1nc(N2CCN(C)CC2)c2ccccc2n1 | -1.17% |  |
| COc1ccccc1CNc1nc(-c2c(C)noc2C)nc2ccccc12 | -0.267% |  |
| CC(=O)CC(C)C | -0.025% |  |
| O=c1cc(-c2ccccc2)[nH]c2nc(Cl)ccc12 | 2.33% |  |
| C[N+]1(CCN=C=NC2CCCCC2)CCOCC1 | 6.02% [at 9.22 µM, normalised to 500 nM splice-correcting PNA] |  |

| Compound | activation | Potency |
| --- | --- | --- |
| Oc1c(Br)cc(CN(Cc2cc(Br)c(O)c(Br)c2)C2CCCCC2)cc1Br | 1.47% [at 9.22 µM, normalised to 500 nM splice-correcting PNA] |  |
| CC(=O)OCC1OC(C#Cc2ccccc2Cl)C=CC1OC(C)=O (centres undefined) | 2.13% [at 9.22 µM, normalised to 500 nM splice-correcting PNA] |  |
| O=C(c1ccc([N+](=O)[O-])cc1)[C@@H](Br)[C@@H](Br)c1ccnc2ccccc12 | 0.675% [at 9.22 µM, normalised to 500 nM splice-correcting PNA] |  |
| CC(=O)/C(C)=N\O | 0.887% |  |
| CC(C)(C)[Si](OCC[C@@H]1C[C@@]1(C)[C@@H](NP(=O)(c1ccccc1)c1ccccc1)c1ccccc1)(c1ccccc1)c1ccccc1 | -1.23% |  |
| CCCC[C@@H]1C[C@H]1C(NC(=O)c1ccco1)c1ccc(C(=O)OC)cc1 (some centres undefined) | 1.15% |  |
| N#CCCn1c(=O)c(-c2cc(F)cc(F)c2)nc2cnc(Oc3ccccc3)nc21 | -1.62% |  |
| Nc1nc2c(ncn2[C@H]2CC[C@@H](CO)O2)c(=O)n1C(=O)c1ccccc1 | 4.28% [at 9.22 µM, normalised to 500 nM splice-correcting PNA] |  |
| COC(=O)N1CCC2(CCCN(c3ccncc3)C2)CC1 | inactive |  |
| O=C(c1ccncc1)N1CCC2(CCN(Cc3cc(C(F)(F)F)cc(C(F)(F)F)c3)CC2)CC1 | 1.42% |  |
| O=C(c1ccco1)N1CCC2(CC1)CCN(c1ncccn1)CC2 | 6.14% |  |
| CCCC[C@@H]1C[C@H]1C(NC(=O)c1ccc(-c2ccccc2)cc1)c1ccc(-c2ccccc2)cc1 (some centres undefined) | 1.8% |  |
| COC(=O)N1CCC2(CCCN(Cc3ccccc3OC)C2)CC1 | -1.36% |  |
| S=c1[nH]nc(SCc2ccccc2Cl)c2[nH]cnc12 | 3.49% [at 9.22 µM, normalised to 500 nM splice-correcting PNA] |  |
| CCN1C(=O)c2cccc3c(N)ccc1c23 | -0.679% |  |
| COc1ccc(C(=O)N/N=C2/C(=O)c3c(C)cc(C)cc3CC2(C)C)cc1 | 3.55% [at 9.22 µM, normalised to 500 nM splice-correcting PNA] |  |
| CCNc1ncc2ncc(=O)n(CCc3ccccc3)c2n1 | 0.539% |  |
| CC[C@H](c1ccccc1)c1cc(C(C)(C)C)cc(C(C)(C)C)c1O | -0.113% [at 9.22 µM, normalised to 500 nM splice-correcting PNA] |  |
| OC(CCl)CCl | -0.303% |  |
| O=C(O)[C@@H](O)Cc1ccccn1 | 2.62% [at 9.22 µM, normalised to 500 nM splice-correcting PNA] |  |
| COc1ccc(COC(=O)N/N=C2/C[C@@H](O)[C@@H](O)[C@@H]3[C@@H]4C(=O)N([C@@H](C)c5ccccc5)C(=O)[C@H]4CC[C@@H]23)cc1 | 0.743% [at 9.22 µM, normalised to 500 nM splice-correcting PNA] |  |
| O=c1c(-c2cccs2)nc2cnc(Oc3ccccc3)nc2n1-c1ccccc1 | 7.2% |  |
| COC(=O)[C@@]1(Cc2ccc(F)cc2)[C@H]2c3cc(C(=O)N(C)C)n(CCc4c[nH]c5ccc(OC)cc45)c3C[C@H]2CN1C(=O)c1ccccc1 | 0.012% |  |
| Cc1[nH]c(N)nc(=S)c1CCCNc1ccccc1 | 0.0064% [at 9.22 µM, normalised to 500 nM splice-correcting PNA] |  |
